Article PMC7862700, “An all-to-all approach to the identification of sequence-specific readers for epigenetic DNA modifications on cytosine”

Legend:
Test in all cases: DAPPL (digital affinity profiling via proximity ligation, sequencing); 10 mM Tris-HCl pH 7.5, 50 mM NaCl, 1 mM DTT, 4% glycerol, room temperature, 30 min; GST-TFs on glutathione beads, 16-mer random dsDNA library, 0.1% formaldehyde crosslink after washing; high values mean tight binding
Conditions in all cases: protein: recombinant; tags: N-terminal GST; dsDNA, one strand shown
FLI1 = target: T1, FLI1 (Homo sapiens, UniProt Q01543 1-452)
T1 sequence: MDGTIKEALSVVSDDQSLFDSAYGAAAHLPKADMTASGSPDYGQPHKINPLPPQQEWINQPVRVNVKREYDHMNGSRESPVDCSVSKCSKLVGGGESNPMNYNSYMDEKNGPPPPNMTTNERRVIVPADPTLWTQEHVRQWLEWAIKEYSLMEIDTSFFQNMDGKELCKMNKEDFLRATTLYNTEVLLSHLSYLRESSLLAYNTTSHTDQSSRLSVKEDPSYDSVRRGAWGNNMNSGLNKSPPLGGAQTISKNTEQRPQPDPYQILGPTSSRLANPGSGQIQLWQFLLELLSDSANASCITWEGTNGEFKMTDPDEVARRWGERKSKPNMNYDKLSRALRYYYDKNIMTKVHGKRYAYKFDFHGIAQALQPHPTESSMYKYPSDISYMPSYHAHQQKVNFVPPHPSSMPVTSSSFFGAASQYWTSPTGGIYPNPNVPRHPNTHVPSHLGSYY
Outline: (§1)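 Human transcription factors were made in yeast as GST fusions, captured on glutathione beads and barcoded with DNA. With a tag-only sample included, the pool was incubated with 200 nmole of a random double-stranded 16-mer DNA library in Tris/NaCl/DTT/glycerol buffer at room temperature for 30 min, then crosslinked with 0.1% formaldehyde after washing, ligated by proximity, amplified and sequenced. For binding signal, each hexamer's read frequency for a factor is divided by its frequency for the tag-only sample.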

ELK1 = target: T2, ELK1 (Homo sapiens, UniProt P19419 1-428)
T2 sequence: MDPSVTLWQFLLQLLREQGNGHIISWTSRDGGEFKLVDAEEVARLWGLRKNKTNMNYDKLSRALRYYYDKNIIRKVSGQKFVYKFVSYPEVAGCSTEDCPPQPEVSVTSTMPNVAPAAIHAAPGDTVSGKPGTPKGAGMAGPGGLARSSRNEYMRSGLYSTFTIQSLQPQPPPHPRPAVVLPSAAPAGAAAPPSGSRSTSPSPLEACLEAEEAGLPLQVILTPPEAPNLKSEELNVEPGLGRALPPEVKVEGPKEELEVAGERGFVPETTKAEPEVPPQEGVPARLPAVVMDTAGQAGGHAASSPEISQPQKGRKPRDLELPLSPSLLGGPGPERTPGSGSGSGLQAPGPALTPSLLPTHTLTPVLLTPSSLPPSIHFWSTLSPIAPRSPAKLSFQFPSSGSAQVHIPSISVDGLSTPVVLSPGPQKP
Outline: as §1

GABPA = target: T3, GABPA (Homo sapiens, UniProt Q06546 1-454)
T3 sequence: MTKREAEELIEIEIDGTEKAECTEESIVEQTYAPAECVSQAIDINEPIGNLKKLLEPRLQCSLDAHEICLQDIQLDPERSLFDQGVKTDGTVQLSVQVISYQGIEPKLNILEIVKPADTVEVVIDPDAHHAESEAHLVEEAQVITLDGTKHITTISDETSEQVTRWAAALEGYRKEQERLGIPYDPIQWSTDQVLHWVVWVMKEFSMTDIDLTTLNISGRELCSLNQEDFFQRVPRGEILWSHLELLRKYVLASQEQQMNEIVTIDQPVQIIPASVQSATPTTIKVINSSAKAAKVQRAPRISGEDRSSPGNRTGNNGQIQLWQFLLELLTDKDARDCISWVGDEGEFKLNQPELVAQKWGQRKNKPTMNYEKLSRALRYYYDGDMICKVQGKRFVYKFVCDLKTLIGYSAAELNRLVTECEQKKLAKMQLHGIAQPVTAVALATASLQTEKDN
Outline: as §1

ERG = target: T4, ERG (Homo sapiens, UniProt P11308 1-479)
T4 sequence: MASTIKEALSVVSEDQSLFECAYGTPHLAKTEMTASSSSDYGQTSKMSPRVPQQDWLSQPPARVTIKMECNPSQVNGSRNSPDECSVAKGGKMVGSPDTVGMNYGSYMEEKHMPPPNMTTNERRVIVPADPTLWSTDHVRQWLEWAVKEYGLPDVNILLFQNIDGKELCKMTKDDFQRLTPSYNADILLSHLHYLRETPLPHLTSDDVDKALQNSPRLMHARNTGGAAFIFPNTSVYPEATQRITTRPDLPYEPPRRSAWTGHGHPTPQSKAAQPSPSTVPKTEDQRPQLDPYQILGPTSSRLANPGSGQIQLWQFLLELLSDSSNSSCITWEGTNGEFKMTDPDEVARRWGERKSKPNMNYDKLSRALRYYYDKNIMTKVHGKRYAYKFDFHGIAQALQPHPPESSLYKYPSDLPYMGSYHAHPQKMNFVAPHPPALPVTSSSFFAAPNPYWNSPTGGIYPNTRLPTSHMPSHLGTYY
Outline: as §1

ELF1 = ELF1 (Homo sapiens, UniProt P32519 1-619)
Outline: as §1

EHF = target: T5, EHF (Homo sapiens, UniProt Q9NZC4 1-300)
T5 sequence: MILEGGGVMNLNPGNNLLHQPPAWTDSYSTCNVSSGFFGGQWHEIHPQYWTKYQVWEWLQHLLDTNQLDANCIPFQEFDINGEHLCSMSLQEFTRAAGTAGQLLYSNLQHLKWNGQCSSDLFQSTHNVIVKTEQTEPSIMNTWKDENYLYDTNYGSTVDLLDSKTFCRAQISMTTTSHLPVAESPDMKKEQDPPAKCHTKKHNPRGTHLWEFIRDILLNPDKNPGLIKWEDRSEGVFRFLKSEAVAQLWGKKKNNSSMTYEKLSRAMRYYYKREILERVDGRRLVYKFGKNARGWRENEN
Outline: as §1

SPI1 = SPI1 (Homo sapiens, UniProt P17947 1-270)
Outline: as §1

SPIB = SPIB (Homo sapiens, UniProt Q01892 1-262)
Outline: as §1

ELK3 = target: T6, ELK3 (Homo sapiens, UniProt P41970 1-407)
T6 sequence: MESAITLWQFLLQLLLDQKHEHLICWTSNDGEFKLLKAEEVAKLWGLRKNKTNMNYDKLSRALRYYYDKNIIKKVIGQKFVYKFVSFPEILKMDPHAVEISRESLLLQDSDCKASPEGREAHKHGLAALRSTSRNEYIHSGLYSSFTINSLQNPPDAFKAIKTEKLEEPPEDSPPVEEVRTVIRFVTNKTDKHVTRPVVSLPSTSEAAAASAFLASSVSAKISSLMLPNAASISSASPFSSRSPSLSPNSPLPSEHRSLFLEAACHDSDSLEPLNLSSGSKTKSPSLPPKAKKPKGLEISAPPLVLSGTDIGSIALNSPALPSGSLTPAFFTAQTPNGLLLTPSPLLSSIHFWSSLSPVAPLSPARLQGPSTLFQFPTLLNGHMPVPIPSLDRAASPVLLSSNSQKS
Outline: as §1

FEV = target: T7, FEV (Homo sapiens, UniProt Q99581 1-238)
T7 sequence: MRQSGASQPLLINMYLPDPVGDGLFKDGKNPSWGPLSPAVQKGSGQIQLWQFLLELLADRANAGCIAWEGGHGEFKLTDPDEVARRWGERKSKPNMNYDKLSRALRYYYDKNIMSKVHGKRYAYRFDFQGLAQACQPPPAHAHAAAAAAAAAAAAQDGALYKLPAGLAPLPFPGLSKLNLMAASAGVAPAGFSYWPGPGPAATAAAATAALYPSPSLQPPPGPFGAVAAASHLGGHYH
Outline: as §1

ETV5 = ETV5 (Homo sapiens, UniProt P41161 1-510)
Outline: as §1

SPIC = target: T8, SPIC (Homo sapiens, UniProt Q8N5J4 1-248)
T8 sequence: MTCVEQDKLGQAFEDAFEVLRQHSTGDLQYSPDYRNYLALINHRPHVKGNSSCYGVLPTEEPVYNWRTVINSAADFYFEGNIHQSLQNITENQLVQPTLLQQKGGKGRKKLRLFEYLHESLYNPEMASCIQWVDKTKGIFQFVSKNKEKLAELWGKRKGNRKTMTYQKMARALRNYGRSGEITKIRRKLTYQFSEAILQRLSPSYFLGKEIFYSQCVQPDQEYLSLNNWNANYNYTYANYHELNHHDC
Outline: as §1

ELF4 = ELF4 (Homo sapiens, UniProt Q99607 1-663)
Outline: as §1

ELK4 = target: T9, ELK4 (Homo sapiens, UniProt P28324-2 1-405)
T9 sequence: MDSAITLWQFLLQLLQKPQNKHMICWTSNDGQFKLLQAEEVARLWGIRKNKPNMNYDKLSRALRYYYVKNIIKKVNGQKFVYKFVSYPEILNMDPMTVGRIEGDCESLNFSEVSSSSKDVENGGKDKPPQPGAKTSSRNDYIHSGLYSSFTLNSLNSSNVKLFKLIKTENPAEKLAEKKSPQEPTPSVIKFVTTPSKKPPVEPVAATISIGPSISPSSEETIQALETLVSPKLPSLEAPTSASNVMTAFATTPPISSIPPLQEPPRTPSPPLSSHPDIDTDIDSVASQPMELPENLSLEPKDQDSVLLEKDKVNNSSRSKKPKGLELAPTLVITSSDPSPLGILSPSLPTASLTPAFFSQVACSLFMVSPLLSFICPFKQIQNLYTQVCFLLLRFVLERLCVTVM
Outline: as §1

ETV2 = target: T10, ETV2 (Homo sapiens, UniProt O00321 1-342)
T10 sequence: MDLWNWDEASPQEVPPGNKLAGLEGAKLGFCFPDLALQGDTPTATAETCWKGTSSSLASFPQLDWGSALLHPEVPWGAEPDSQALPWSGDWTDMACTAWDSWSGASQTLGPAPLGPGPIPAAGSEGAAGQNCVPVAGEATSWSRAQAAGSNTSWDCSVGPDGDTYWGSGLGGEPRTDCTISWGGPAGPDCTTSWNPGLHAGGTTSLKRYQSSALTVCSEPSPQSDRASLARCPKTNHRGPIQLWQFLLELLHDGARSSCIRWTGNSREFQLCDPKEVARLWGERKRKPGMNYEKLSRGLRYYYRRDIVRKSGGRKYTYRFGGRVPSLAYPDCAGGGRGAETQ
Outline: as §1

ELF3 = target: T11, ELF3 (Homo sapiens, UniProt P78545 1-371)
T11 sequence: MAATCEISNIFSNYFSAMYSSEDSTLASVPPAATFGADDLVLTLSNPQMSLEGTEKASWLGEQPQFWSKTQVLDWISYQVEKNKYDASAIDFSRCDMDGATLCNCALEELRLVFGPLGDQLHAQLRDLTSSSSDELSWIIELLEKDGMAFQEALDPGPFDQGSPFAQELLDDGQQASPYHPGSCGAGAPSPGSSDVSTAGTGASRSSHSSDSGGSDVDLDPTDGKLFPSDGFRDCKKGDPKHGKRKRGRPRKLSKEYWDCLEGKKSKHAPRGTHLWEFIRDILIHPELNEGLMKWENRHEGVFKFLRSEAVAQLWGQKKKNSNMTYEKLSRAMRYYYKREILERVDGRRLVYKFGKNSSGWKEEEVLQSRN
Outline: as §1

CRX = CRX (Homo sapiens, UniProt O43186 1-299)
Outline: as §1

ETV1 = ETV1 (Homo sapiens, UniProt P50549 1-477)
Outline: as §1

Sequence of ETV5 (P41161 whole entry): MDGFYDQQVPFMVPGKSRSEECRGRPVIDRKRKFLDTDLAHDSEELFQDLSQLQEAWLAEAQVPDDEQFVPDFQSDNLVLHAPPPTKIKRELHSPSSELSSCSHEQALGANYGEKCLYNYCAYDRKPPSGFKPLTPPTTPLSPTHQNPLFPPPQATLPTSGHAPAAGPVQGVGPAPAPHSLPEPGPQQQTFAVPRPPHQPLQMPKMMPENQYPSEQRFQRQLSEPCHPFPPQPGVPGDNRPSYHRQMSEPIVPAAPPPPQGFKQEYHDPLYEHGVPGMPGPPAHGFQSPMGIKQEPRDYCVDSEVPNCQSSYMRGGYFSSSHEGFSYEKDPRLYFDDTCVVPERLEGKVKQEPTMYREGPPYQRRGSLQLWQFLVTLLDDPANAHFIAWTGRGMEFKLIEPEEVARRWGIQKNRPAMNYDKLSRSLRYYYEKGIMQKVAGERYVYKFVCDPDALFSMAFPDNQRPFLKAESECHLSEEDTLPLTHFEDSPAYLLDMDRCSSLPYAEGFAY
Sequence of SPIB (Q01892 whole entry): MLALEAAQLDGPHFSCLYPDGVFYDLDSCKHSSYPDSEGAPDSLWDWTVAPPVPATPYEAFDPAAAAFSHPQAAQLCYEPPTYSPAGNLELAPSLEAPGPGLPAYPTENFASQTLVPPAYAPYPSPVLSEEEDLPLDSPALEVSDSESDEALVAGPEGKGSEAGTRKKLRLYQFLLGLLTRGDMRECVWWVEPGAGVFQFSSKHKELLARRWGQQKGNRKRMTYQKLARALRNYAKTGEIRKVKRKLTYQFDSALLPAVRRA
Sequence of CRX (O43186 whole entry): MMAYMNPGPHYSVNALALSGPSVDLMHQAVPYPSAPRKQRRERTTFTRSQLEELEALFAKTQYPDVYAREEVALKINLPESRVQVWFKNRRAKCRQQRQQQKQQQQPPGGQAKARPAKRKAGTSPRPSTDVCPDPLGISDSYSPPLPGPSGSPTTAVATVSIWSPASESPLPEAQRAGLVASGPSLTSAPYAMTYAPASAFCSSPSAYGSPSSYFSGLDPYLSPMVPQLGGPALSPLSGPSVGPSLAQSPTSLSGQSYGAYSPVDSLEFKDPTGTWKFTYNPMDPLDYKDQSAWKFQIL
Sequence of ETV1 (P50549 whole entry): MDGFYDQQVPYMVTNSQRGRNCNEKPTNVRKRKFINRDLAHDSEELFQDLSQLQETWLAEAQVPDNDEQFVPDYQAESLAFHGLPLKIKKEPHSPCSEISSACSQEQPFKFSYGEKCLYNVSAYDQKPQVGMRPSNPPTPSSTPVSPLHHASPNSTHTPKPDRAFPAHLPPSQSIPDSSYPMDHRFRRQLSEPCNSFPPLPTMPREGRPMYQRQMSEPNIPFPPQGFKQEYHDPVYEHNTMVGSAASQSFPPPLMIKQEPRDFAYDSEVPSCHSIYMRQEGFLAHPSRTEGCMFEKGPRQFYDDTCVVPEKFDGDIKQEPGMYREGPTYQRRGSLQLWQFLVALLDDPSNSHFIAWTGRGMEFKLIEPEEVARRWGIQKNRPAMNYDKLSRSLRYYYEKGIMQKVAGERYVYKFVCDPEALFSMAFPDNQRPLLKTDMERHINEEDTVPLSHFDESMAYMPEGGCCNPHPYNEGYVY
Sequence of ELF4 (Q99607 whole entry): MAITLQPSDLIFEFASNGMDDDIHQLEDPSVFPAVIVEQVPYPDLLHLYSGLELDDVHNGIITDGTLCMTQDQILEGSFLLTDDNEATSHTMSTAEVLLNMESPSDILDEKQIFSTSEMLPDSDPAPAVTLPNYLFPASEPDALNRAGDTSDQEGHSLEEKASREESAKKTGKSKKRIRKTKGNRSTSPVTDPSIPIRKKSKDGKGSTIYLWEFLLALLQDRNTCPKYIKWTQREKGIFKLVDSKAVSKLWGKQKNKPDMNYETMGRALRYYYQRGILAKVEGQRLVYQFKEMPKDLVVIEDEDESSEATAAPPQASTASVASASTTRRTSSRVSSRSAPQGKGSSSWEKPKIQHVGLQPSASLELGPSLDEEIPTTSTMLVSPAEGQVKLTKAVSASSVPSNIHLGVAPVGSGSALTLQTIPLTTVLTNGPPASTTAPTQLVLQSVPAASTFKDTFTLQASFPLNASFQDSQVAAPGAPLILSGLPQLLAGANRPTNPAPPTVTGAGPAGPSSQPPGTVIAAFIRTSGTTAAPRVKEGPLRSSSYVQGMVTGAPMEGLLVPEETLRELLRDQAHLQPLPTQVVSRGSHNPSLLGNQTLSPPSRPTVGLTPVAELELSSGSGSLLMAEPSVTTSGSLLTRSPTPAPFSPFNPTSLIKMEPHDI
Sequence of ELF1 (P32519 whole entry): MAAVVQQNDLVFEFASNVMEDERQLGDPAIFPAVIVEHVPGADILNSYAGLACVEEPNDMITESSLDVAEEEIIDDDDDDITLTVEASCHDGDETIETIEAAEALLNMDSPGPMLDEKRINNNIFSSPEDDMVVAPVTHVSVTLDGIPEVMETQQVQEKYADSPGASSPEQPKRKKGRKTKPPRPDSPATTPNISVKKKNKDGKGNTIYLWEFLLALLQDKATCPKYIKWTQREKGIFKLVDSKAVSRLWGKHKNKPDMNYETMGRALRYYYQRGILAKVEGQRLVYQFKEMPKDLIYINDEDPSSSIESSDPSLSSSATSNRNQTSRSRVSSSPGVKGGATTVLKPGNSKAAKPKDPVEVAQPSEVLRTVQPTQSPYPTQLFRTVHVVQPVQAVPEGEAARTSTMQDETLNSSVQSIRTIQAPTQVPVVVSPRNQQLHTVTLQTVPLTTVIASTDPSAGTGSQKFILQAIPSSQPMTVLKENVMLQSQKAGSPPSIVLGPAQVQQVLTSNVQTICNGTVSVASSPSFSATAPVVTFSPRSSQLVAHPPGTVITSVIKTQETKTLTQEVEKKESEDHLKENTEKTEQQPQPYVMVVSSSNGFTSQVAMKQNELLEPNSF

TACCGC
binding signal (FLI1): 1.16 fold enrichment (6-mer frequency, TF over GST control) | binding signal (ELK1): 1.07 fold enrichment (6-mer frequency, TF over GST control) | binding signal (GABPA): 1.02 fold enrichment (6-mer frequency, TF over GST control) | binding signal (ERG): 1.08 fold enrichment (6-mer frequency, TF over GST control) | binding signal (ELF1): 1.02 fold enrichment (6-mer frequency, TF over GST control) | binding signal (EHF): 1.11 fold enrichment (6-mer frequency, TF over GST control) | binding signal (SPI1): 1.19 fold enrichment (6-mer frequency, TF over GST control) | binding signal (SPIB): 1.09 fold enrichment (6-mer frequency, TF over GST control) | binding signal (ELK3): 1.13 fold enrichment (6-mer frequency, TF over GST control) | binding signal (FEV): 1.13 fold enrichment (6-mer frequency, TF over GST control) | binding signal (ETV5): 1.06 fold enrichment (6-mer frequency, TF over GST control) | binding signal (SPIC): 1.15 fold enrichment (6-mer frequency, TF over GST control) | binding signal (ELF4): 1.1 fold enrichment (6-mer frequency, TF over GST control) | binding signal (ELK4): 1.14 fold enrichment (6-mer frequency, TF over GST control) | binding signal (ETV2): 1.16 fold enrichment (6-mer frequency, TF over GST control) | binding signal (ELF3): 1.23 fold enrichment (6-mer frequency, TF over GST control) | binding signal (CRX): 1.03 fold enrichment (6-mer frequency, TF over GST control) | binding signal (ETV1): 1.06 fold enrichment (6-mer frequency, TF over GST control)
